# This is a sample that favours compounds with a hit; in the whole collection about 7.6% have one here.
# Giardia killer = Small Molecules that selectively kill Giardia lamblia: qHTS; 340,000 tested, 0.15% active; activity change, % at 7.66 µM, hits read low; AID 540267, 2011; Giardia lamblia trophozoite viability; in the data active = activity change below about -80%; inconclusive = between about -30% and that limit;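 also: parasites exposed to compound for two days anaerobically before the ATP read; % is scaled to controls: 0 for no effect and ±100 for the full control effect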
#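 ATP-content bioluminescence gauges trophozoite survival. Cells (100/well) receive compound and incubate anaerobically for 48 hrs at 37 deg C; detection reagent follows for 15-30 min at room temperature.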
# VP16 counter = VP16 counterscreen qHTS for inhibitors of ROR gamma transcriptional activity. Drosophila S2 Gal4-VP16 UAS-luciferase, luminescence, 20 h. 310,000 tested, 3.5% active. Potency, µM (series often up to 53.6 µM), inactives show at the highest dose activity, negative = inhibition, actives largely listed as inhibitors. AID 2546, 2010;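 also: Gal4-VP16 expression switched on by copper sulfate through the metallothionein promoter; potency is read from the fitted curve at half-maximal effect; % is scaled to controls: 0 for no effect and ±100 for the full control effect; nearly all actives have a fitted effect of over 50% in size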
# p53 reactivator = qHTS assay for re-activators of p53 using a Luc reporter; H1299 p53-A138V BP100-luciferase reporter, luminescence, 24 h; Potency, µM (titrated, usually from 92.2 µM), without a hit: top-dose activity change, positive = activation, most hits filed as activators; 320,000 tested, 0.063% active; also: potency is read from the fitted curve at half-maximal effect; % of control where 0% means no effect; nearly all actives have a fitted effect of over 45% in size
#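 H1299 (p53-null), stable ts p53-A138V + BP100-Luc; 1000 cells/well, Opti-MEM/10% FBS; cpd 4 pt, 1:5; 24 h, 37 deg C, 5% CO2; detection reagent 10 min RT; luminescence.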
# ELG1 repair inh = qHTS screen for small molecules that inhibit ELG1-dependent DNA repair in human embryonic kidney (HEK293T) cells expressing luciferase-tagged ELG1; Potency, µM (doses to about 46.1 µM), for the others: at the top dose activity change, negative = inhibition, hits mostly inhibitors; AID 504467, 2011; HEK293T ELG1-luciferase reporter, luminescence, 16 h; DNA damage induced by 5-fluorouridine; 330,000 tested, 2.3% active; also: potency is read from the fitted curve at half-maximal effect; % is scaled to controls: 0 for no effect and ±100 for the full control effect; nearly all actives have a fitted effect of over 55% in size
#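 In this reporter screen, reduction of luminescence relative to DMSO vehicle indicated activity. Compounds and 5-fluorouridine were added together to 2,000 cells per well, incubated for 16 hr at 37 °C, then developed with ONE-Glo.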
# RORgamma inh = qHTS for inhibitors of ROR gamma transcriptional activity | 310,000 tested, 5.4% active | Drosophila S2 Gal4-RORgamma UAS-luciferase reporter, 20 h | Nuclear receptor ROR-gamma (Mus musculus), P51450 | Potency, µM (series often up to 53.6 µM), for the others: at the highest dose activity change, negative = inhibition, most hits filed as inhibitors; also: potency is read from the fitted curve at half-maximal effect; % is scaled to controls: 0 for no effect and ±100 for the full control effect; nearly all actives have a fitted effect of over 60% in size
# Target sequence (P51450 whole entry, looked up, the tested form may be a part): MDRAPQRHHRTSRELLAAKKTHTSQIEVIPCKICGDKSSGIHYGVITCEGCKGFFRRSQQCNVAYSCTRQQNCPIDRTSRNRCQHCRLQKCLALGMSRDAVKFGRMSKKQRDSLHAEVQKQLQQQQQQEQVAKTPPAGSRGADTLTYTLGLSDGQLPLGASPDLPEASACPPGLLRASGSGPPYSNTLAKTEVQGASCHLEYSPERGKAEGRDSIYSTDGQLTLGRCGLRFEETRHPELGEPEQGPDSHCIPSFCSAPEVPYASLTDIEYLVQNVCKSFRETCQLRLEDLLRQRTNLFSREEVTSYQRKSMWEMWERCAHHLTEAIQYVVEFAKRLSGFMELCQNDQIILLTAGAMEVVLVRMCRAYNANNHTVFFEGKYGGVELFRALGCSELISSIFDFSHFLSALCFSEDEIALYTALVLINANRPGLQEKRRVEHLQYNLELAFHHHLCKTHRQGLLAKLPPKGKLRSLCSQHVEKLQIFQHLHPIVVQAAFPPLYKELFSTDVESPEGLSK
#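 A Gal4/UAS one-hybrid system in insect cells: metallothionein-promoter Gal4–ROR gamma fusion plus Photinus luciferase reporter. Copper sulfate 700 uM final, 20 hr ambient incubation, luminescent detection after 10 min with reagent.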
# BRCA1 expr act = qHTS Assay to Identify Small Molecule Activators of BRCA1 Expression; 380,000 tested, 1.1% active; MCF7-BRCA1-FFLuc reporter, luminescence, 48 h; response scale: scaled: vehicle 0%, 10 µM genistein 100%; Potency, µM (series often up to 46.1 µM), for the others: at the highest dose activation, actives largely listed as activators; also: potency is read from the fitted curve at half-maximal effect; nearly all actives have a fitted effect of over 80% in size
#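 Luminescence from a BRCA1-driven firefly luciferase in MCF7 cells was read after 48 h compound exposure at 37 C. Data normalized against DMSO and a 10microM genistein activation control, then curve-fitted across the titration.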
# * = called active by the depositor; ? = inconclusive; . = not tested or not shown; [ ] = another dose, or the depositor's remark. Unless noted, calls follow the shape of the dose curve; as a rule, active = well fitted curve in the direction sought with a large enough effect; inconclusive = small, poorly fitted or top-dose-only effect, or another doubt; inactive = no such curve, though single readings can be large; an effect the other way counts as inactive or inconclusive.
SMILES,Giardia killer,VP16 counter,p53 reactivator,ELG1 repair inh,RORgamma inh,BRCA1 expr act
COc1cc(/C=N/n2c(C3CCCCC3)n[nH]c2=S)cc(Br)c1O,0,-22%,-3%,-19%,-42%,-27%
O=C(NNC(=S)Nc1cccc(C(F)(F)F)c1)c1cccc(Cl)c1,13,?,-15%,-16%,?,-78%
CCOc1ccc(-c2cnc3cccnn23)cc1,.,.,.,.,.,7.1µM*
Cc1ccc(N2C(=O)N(C(C)C)C(C)(C)CC2(C)O)cc1 (configuration not stated),2,1%,-4%,-1%,-22%,0%
Cc1ccc(CCN2CCN=C2Nc2ccccc2)cc1,-19,.,14%,0%,.,8%
CNC(=S)Nc1ccc(Br)cc1,-17,-2%,10%,15%,35µM*,-4%
Cc1ccccc1CC1S/C(=N/N=C/c2ccco2)NC1=O (configuration not stated),.,2µM*,-1%,0%,0.45µM*,.
Cc1nc2ccccc2c(=O)n1/N=C/c1ccccc1,2,?,-6%,?,-2%,41%
CC1(C)CC(O)CC(C)(C)N1CC(O)COCc1ccccc1 (configuration not stated),5,-3%,-1%,0%,-5%,17%
COc1cccc(/C=C/C(=C2/C(=O)N(c3ccccc3)N=C2C)c2ccc(Br)cc2)c1OC,-19,1%,16%,-1%,-3%,8%
COC(=O)c1c(C)oc2ccc(N(C(=O)c3ccncc3)S(=O)(=O)c3ccc4ccccc4c3)cc12,2,3.5µM*,27%,-27%,?,-67%
O=S(=O)(Nc1cccc2cccnc12)c1ccccc1O,.,3.2µM*,.,.,2µM*,.
O=c1c2ccccc2[nH]c(=S)n1Cc1ccccc1,12,5µM*,-1%,5%,4µM*,1%
COc1ccccc1CN(Cc1cc2c(C)ccc(C)c2[nH]c1=O)Cc1nnnn1Cc1ccco1,3,.,-11%,18µM*,5%[0.365 µM],-66%
O=C(Nc1ccc(NC(=O)c2ccco2)nc1)c1cccnc1,?,?,?,?,0.79µM*,17%
O=C(NNC1=NCCCCC1)Nc1ccc(Cl)cc1,-4,-7%,7%,13%,23%,71%
CCOC(=O)CSc1nc(N2CCOCC2)c2c(c1C#N)CC(C)(C)OC2,-26,-4%,-1%,2.1µM*,4%,-21%
COc1cccc(CN2CCN(C(=O)C3CCC(=O)N(C4CCCC4)C3)CC2)c1 (configuration not stated),-26,5%,4%,15%,-2%,11%
COC(=O)CNc1c(-c2ccccn2)nc2ccc(Br)cn12,1,?,.,?,?,4.5µM*
CCn1nccc1C(=O)Nc1nc2ccccc2n1CCN1CCCCC1,-26,?,1%,-20%,16µM*,4%
Cc1cc(C(=O)CN2C(=O)CN(C)C2=O)c(C)n1-c1cccc(S(=O)(=O)N2CCOCC2)c1,-13,-8%,1%,?,1%,17%
Nc1nnc(SCC(=O)Nc2nnc(-c3ccccc3)o2)s1,-2,.,-1%,-5%,.,-2%
Clc1ccc2c(N/N=C/c3ccc(Br)cc3)ccnc2c1,-96*,7.1µM*,-29%,16µM*,6.3µM*,-50%
Cc1ccc(/C=C/c2ccc3cccc(O)c3n2)s1,2,?,?,?,14µM*,49%
O=C(NC(=O)c1ccccc1O)c1ccc2c(c1)CCO2,?,?,-1%,?,5µM*,-1%
SMILES,Giardia killer,VP16 counter,p53 reactivator,ELG1 repair inh,RORgamma inh,BRCA1 expr act
COc1ccc(CC(=O)NC(=S)Nc2ccc(S(N)(=O)=O)cc2)cc1,-5,?,-1%,-4%,16%,2%
CCOc1cccc(-c2c(C(=O)N/N=C/c3sccc3C)nnn2-c2nonc2N)c1,0,4.5µM*,-3%,?,5.6µM*,-20%
Cc1ccc(S(=O)(=O)N(C)C)cc1NC(=S)N1CCN(Cc2ccc3c(c2)OCO3)CC1,-22,-5%,2%,8.2µM*,18%,-19%
Cc1ccc2c(c1)N(CC(=O)OC(CC(C)C)C(=O)NC1CCCC1)C(=O)CO2 (configuration not stated),9,-11%,-4%,21µM*,-37%,-43%
O=C(NC(=S)Nc1ccc(N2CCOCC2)c(Cl)c1)c1cccs1,13,14µM*,-9%,-6%,?,79%
O=C(NNC(=O)c1cccs1)c1ccc(F)cc1,2,5%,15%,?,8%,58%
CC(=O)c1ccc(Nc2ccc(-c3ccccc3C)nn2)cc1,4,-2%,4%,?,0%,6.3µM*
Cc1ccn2c(NC(C)(C)C)c(-c3cccs3)nc2c1,-11,-17%,-5%,-15%,11µM*,0%
N=C1CCCN1CC(=O)c1ccc(Br)cc1,0,14%,?,?,3%,?
O=C(NC(=S)Nc1ccccc1N1CCOCC1)c1sc2ccccc2c1Cl,-10,2%,2%,15%,?,-3%
CCN(CC)S(=O)(=O)c1cc(NC(=O)Cc2n[nH]c(=O)c3ccccc23)ccc1C,4,-22%,-2%,21µM*,?,-20%
O=C(N/N=C\c1ccc(-c2ccccc2[N+](=O)[O-])o1)C1COc2ccccc2O1 (configuration not stated),-13,?,1%,?,?,-31%
Cc1ccc(S(=O)(=O)N2CCCCC2)cc1C(=O)Nc1cccnc1,8,-2%,-4%,12%,15%,-26%
CC[C@@H](C)C(NC(=O)OC(C)(C)C)c1cn([C@@H](Cc2cc3ccccc3[nH]2)C(=O)N2CCN(C(=O)OC(C)(C)C)CC2)nn1 (some centres not stated),-24,-4%,0%,?,31%,-47%

# High-throughput results from PubChem.
